# Laboratory results from PubChem BioAssay (NCI).
# The panel holds about 83,000 compounds, 20% with a hit somewhere; the sample as a whole holds those more often.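 Single-concentration screen, 48 h exposure, 96-well plates. Endpoint: percent growth. Below 10 = active.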 Values without a mark were called inactive. The source made the active and inactive calls.
# Columns and labels:
# Test in all cases: NCI-60 one-dose screen, 48 h (100 = growth as untreated, 0 = no growth, -100 = all killed)
# Conditions in all cases: 10 µM
# NCI-H23 lung = tested on: NCI-H23 lung
# NCI-H226 lung = tested on: NCI-H226 lung
# NCI-H322M lung = tested on: NCI-H322M lung
# HOP-62 NSCLC = tested on: HOP-62 NSCLC
# NCI-H460 lung = tested on: NCI-H460 lung
# HOP-92 NSCLC = tested on: HOP-92 NSCLC
# NCI-H522 lung = tested on: NCI-H522 lung
# A549/ATCC NSCLC = tested on: A549/ATCC NSCLC
# 786-0 renal = tested on: 786-0 renal
# COLO 205 colon = tested on: COLO 205 colon
# DU-145 prostate = tested on: DU-145 prostate
# K-562 leukemia = tested on: K-562 leukemia
# MALME-3M melanoma = tested on: MALME-3M melanoma
# MDA-MB-231 breast = tested on: MDA-MB-231 breast
# SF-268 CNS = tested on: SF-268 CNS
# SF-295 CNS = tested on: SF-295 CNS
# SF-539 CNS = tested on: SF-539 CNS
# UACC-257 melanoma = tested on: UACC-257 melanoma
# M14 melanoma = tested on: M14 melanoma
# RXF 393 renal = tested on: RXF 393 renal
Compound,growth (NCI-H23 lung),growth (NCI-H226 lung),growth (NCI-H322M lung),growth (HOP-62 NSCLC),growth (NCI-H460 lung),growth (HOP-92 NSCLC),growth (NCI-H522 lung),growth (A549/ATCC NSCLC),growth (786-0 renal),growth (COLO 205 colon),growth (DU-145 prostate),growth (K-562 leukemia),growth (MALME-3M melanoma),growth (MDA-MB-231 breast),growth (SF-268 CNS),growth (SF-295 CNS),growth (SF-539 CNS),growth (UACC-257 melanoma),growth (M14 melanoma),growth (RXF 393 renal) [%]
CC(=O)c1cc(C(=O)c2ccc3c(c2)NC(=O)CO3)n2ccc3ccccc3c12,58.3%,62.3%,87.8%,74.1%,63.8%,97.7%,71.6%,29.8%,51.7%,91.9%,84.1%,84.1%,-5.58% (active),29.9%,79%,98.9%,31.9%,86.1%,65.1%,
COc1ccc(C(=O)/C=C/c2cc(C(F)(F)F)cc(C(F)(F)F)c2)cc1S(N)(=O)=O,-86.1% (active),-69.7% (active),-73.8% (active),-44.7% (active),-24% (active),-37.9% (active),-67.7% (active),-11.7% (active),-69.2% (active),-66.1% (active),-41.4% (active),8.85% (active),-94.7% (active),-77.8% (active),6.18% (active),-86% (active),-98.4% (active),-55.5% (active),-75.8% (active),
O=C(N/C(=C1/OCCN1Cc1ccccc1)[P+](c1ccccc1)(c1ccccc1)c1ccccc1)c1ccccc1,-5.42% (active),-5.51% (active),58.7%,44.8%,3.22% (active),-16.5% (active),-6.25% (active),47.6%,4.98% (active),4.11% (active),-15.1% (active),8.08% (active),-60.6% (active),0.242% (active),21.1%,31.4%,25.3%,-4.84% (active),19.4%,
CN1CCO/C1=C(/NC(=O)c1ccc(Cl)cc1)[P+](c1ccccc1)(c1ccccc1)c1ccccc1,84.5%,89.3%,96.6%,95%,94.1%,60.9%,58.4%,102%,103%,68.9%,95.2%,50.3%,69.2%,61.8%,97%,80.2%,94.5%,62.4%,88.5%,
CC1(C)[C@@H](NCO)CC[C@]2(C)[C@H]3C(=O)C=C4[C@@H]5C[C@](C)(CO)CC[C@]5(C)CC[C@@]4(C)[C@]3(C)CC[C@@H]12,66.5%,68%,63.1%,85.2%,0.687% (active),52%,72.7%,60%,42.8%,24.6%,79.4%,8.51% (active),49%,44.2%,68.8%,2.19% (active),45.4%,33.4%,25.5%,
CCOC(=O)C(Cc1ccccc1)N1C(=O)/C(=C/N2N=C(c3ccc(OC)cc3)CC2c2ccc3ccccc3c2)SC1=S (configuration not stated),-55.5% (active),-41.8% (active),18.2%,-54.8% (active),-3.96% (active),-8.32% (active),1.04% (active),21.7%,13.8%,-86% (active),30.7%,11.9%,-27.2% (active),3.55% (active),30.2%,-78.2% (active),-27.2% (active),1.02% (active),7.24% (active),
COc1ccc(C(=O)/C=C/c2ccc(Cl)c(C(F)(F)F)c2)cc1S(N)(=O)=O,-86.5% (active),-95.3% (active),-100% (active),-84% (active),-79.2% (active),-68.8% (active),-83.2% (active),-78.1% (active),-85.6% (active),-71.5% (active),-20.9% (active),5.18% (active),-97.9% (active),-100% (active),-40.5% (active),-100% (active),-100% (active),-78.2% (active),-87.5% (active),
O=c1[nH]n(C(=S)N/N=C/c2ccc(F)cc2)c(=O)c2ccccc12,75.3%,71.9%,83.9%,80.3%,55.9%,77%,70%,82.4%,76.5%,105%,68.9%,11.2%,80.4%,,104%,74.4%,-50.9% (active),95%,78.1%,57.3
